Where “and” joins values, the source holds several entries; their conditions need not be identical. Equal values may be shown once. This is part of a sample that, as a whole, favours compounds with a hit. Of some 83,000 tested, about 20% had one in any assay.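 Assay: single dose, 48 h. Readout: percent growth (0 = no net growth; negative = cell death). Active: <10.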 Calls of active or inactive are those of the source.
How the values were obtained:
Assay in all cases: NCI-60 one-dose screen, 48 h (100 = growth as untreated, 0 = no growth, -100 = all killed)
SK-MEL-2 melanoma = system: SK-MEL-2 melanoma
EKVX NSCLC = system: EKVX NSCLC
SN12C renal = system: SN12C renal
UO-31 renal = system: UO-31 renal
TK-10 renal = system: TK-10 renal
ACHN renal = system: ACHN renal
CAKI-1 renal = system: CAKI-1 renal
A498 renal = system: A498 renal
CCRF-CEM leukemia = system: CCRF-CEM leukemia
MOLT-4 leukemia = conditions: 10 µM unless noted

Measured: growth

COc1ccccc1/C=C/c1cccc(NC(=S)NCCCCN(C)C)c1
active: SK-MEL-2 melanoma; 10 µM unless noted -81.4% | EKVX NSCLC; 10 µM unless noted -91.7% | SN12C renal; 10 µM unless noted -96.6% | UO-31 renal; 10 µM unless noted -84.9% | TK-10 renal; 10 µM unless noted -82.7% | ACHN renal; 10 µM unless noted -100% | CAKI-1 renal; 10 µM unless noted -87.8% | A498 renal; 10 µM unless noted -65.9% | CCRF-CEM leukemia; 10 µM unless noted -38.8% | MOLT-4 leukemia -32.9%

Cc1cc(C(NC(=O)C2CC3(CC(Nc4cccc5c4C(=O)N(C4CCC(=O)NC4=O)C5=O)C3)C2)c2ccc3c(c2)OC(F)(F)O3)c(O)c2ncccc12 (stereo unspecified)
inactive: SN12C renal; 10 µM unless noted 14.1% | TK-10 renal; 10 µM unless noted 36.1% | CAKI-1 renal; 10 µM unless noted 10.6% | A498 renal; 10 µM unless noted 115%
active: SK-MEL-2 melanoma; 10 µM unless noted -4.6% | EKVX NSCLC; 10 µM unless noted 6.4% | UO-31 renal; 10 µM unless noted -5.11% | ACHN renal; 10 µM unless noted 5.49% | CCRF-CEM leukemia; 10 µM unless noted -7.69% | MOLT-4 leukemia 4.24%

Oc1ccc(Cl)c(Nc2ncnc3c2cnn3CC(Cl)c2ccc(Br)cc2)c1 (stereo unspecified)
active: ACHN renal; 10 µM unless noted 8.02%
inactive: SK-MEL-2 melanoma; 10 µM unless noted 84.8% | EKVX NSCLC; 10 µM unless noted 55.4% | SN12C renal; 10 µM unless noted 43.9% | UO-31 renal; 10 µM unless noted 21.3% | TK-10 renal; 10 µM unless noted 47.1% | CAKI-1 renal; 10 µM unless noted 18.3% | A498 renal; 10 µM unless noted 98.9% | CCRF-CEM leukemia; 10 µM unless noted 59.8% | MOLT-4 leukemia 34.7%

O=C(CCl)Nc1ccc(C(=O)/C=C/c2cc3ccccc3nc2Cl)cc1
-46% (active) and 18.3% (inactive): MOLT-4 leukemia
-5.66% (active) and 36.7% (inactive): EKVX NSCLC; 10 µM unless noted
-3.09% (active) and 60% (inactive): SK-MEL-2 melanoma; 10 µM unless noted
inactive: TK-10 renal; 10 µM unless noted 49.1% and 74.8% | A498 renal; 10 µM unless noted 116% and 193%
-43.5% (active) and 11.1% (inactive): CAKI-1 renal; 10 µM unless noted
-74.1% (active) and 39.4% (inactive): SN12C renal; 10 µM unless noted
active: UO-31 renal; 10 µM unless noted -98.1% and 1.88% | ACHN renal; 10 µM unless noted -99.2% and 9.77% | CCRF-CEM leukemia; 10 µM unless noted -23.1% and 5.66%

CC/C(=C(/c1ccc(O)cc1)c1ccc(OCCN(C)C(=O)CCOCCNC(=O)Cc2ccc3c(c2)CN([C@@H]2CCC(=O)NC2=O)C3=O)cc1)c1ccccc1
inactive: SK-MEL-2 melanoma; 1 µM 101% | SK-MEL-2 melanoma; 10 µM 74.7% | EKVX NSCLC; 1 µM 102% | EKVX NSCLC; 10 µM 97.8% | SN12C renal; 1 µM 89% | SN12C renal; 10 µM 78% | UO-31 renal; 1 µM 92% | UO-31 renal; 10 µM 86.8% | TK-10 renal; 1 µM 94% | TK-10 renal; 10 µM 93.5% | ACHN renal; 1 µM 103% | ACHN renal; 10 µM 101% | CAKI-1 renal; 1 µM 99% | CAKI-1 renal; 10 µM 94.9% | A498 renal; 1 µM 127% | A498 renal; 10 µM 97.7% | CCRF-CEM leukemia; 10 µM 22.9%
active: CCRF-CEM leukemia; 1 µM 3.79%

O=C1N/C(=N\c2nccs2)S/C1=C\c1ccc([N+](=O)[O-])cc1
inactive: SK-MEL-2 melanoma; 10 µM unless noted 16.8% | EKVX NSCLC; 10 µM unless noted 14.3% | SN12C renal; 10 µM unless noted 11.9% | UO-31 renal; 10 µM unless noted 12.6% | TK-10 renal; 10 µM unless noted 31.9% | ACHN renal; 10 µM unless noted 11.3% | CAKI-1 renal; 10 µM unless noted 18.8% | A498 renal; 10 µM unless noted 33.8% | MOLT-4 leukemia 11.9%
active: CCRF-CEM leukemia; 10 µM unless noted -0.568%

COc1ccc2ccccc2c1/C=C1\SC(=Nc2ccc(O)cc2)NC1=O
inactive: SK-MEL-2 melanoma; 10 µM unless noted 27.1% | EKVX NSCLC; 10 µM unless noted 15.8% | UO-31 renal; 10 µM unless noted 17.7% | TK-10 renal; 10 µM unless noted 36.9% | ACHN renal; 10 µM unless noted 17% | A498 renal; 10 µM unless noted 93.5%
active: SN12C renal; 10 µM unless noted 6.03% | CAKI-1 renal; 10 µM unless noted 9.94% | CCRF-CEM leukemia; 10 µM unless noted 2.89% | MOLT-4 leukemia 9.45%

CC/C(=C(/c1ccc(O)cc1)c1ccc(OCCN(C)C(=O)COCCOCCNC(=O)c2ccc3c(c2)CN([C@@H]2CCC(=O)NC2=O)C3=O)cc1)c1ccccc1
inactive: SK-MEL-2 melanoma; 1 µM 101% | SK-MEL-2 melanoma; 10 µM 93.5% | EKVX NSCLC; 1 µM 99.1% | EKVX NSCLC; 10 µM 93.4% | SN12C renal; 1 µM 96% | SN12C renal; 10 µM 85% | UO-31 renal; 1 µM 87.2% | UO-31 renal; 10 µM 87.7% | TK-10 renal; 1 µM 99.1% | TK-10 renal; 10 µM 91.2% | ACHN renal; 1 µM 104% | ACHN renal; 10 µM 101% | CAKI-1 renal; 1 µM 99.3% | CAKI-1 renal; 10 µM 95.5% | A498 renal; 1 µM 114% | A498 renal; 10 µM 110% | CCRF-CEM leukemia; 10 µM 12.9%
active: CCRF-CEM leukemia; 1 µM 9.04%

CC(C)(C)c1cc(-c2cc(-c3ccccc3)[nH]c(=O)c2C#N)cc(C(C)(C)C)c1
inactive: SK-MEL-2 melanoma; 10 µM unless noted 94.4% | EKVX NSCLC; 10 µM unless noted 34.2% | SN12C renal; 10 µM unless noted 30.7% | UO-31 renal; 10 µM unless noted 24.2% | TK-10 renal; 10 µM unless noted 27.6% | ACHN renal; 10 µM unless noted 23.3% | A498 renal; 10 µM unless noted 21.5% | CCRF-CEM leukemia; 10 µM unless noted 68.9% | MOLT-4 leukemia 70.9%
active: CAKI-1 renal; 10 µM unless noted -11.5%

CC(=O)Nc1cccc(-n2c(COc3ccc(Br)cc3)nc3ccccc32)c1
inactive: SK-MEL-2 melanoma; 10 µM unless noted 95.4% and 112% | EKVX NSCLC; 10 µM unless noted 98.1% and 103% | SN12C renal; 10 µM unless noted 104% and 110% | UO-31 renal; 10 µM unless noted 69.3% and 86.1% | TK-10 renal; 10 µM unless noted 119% and 110% | ACHN renal; 10 µM unless noted 79.6% and 107% | CAKI-1 renal; 10 µM unless noted 72.4% and 101% | A498 renal; 10 µM unless noted 105% and 124% | CCRF-CEM leukemia; 10 µM unless noted 95.9% and 98.5% | MOLT-4 leukemia 84.6% and 101%

From PubChem BioAssay (NCI)
